Source: PubChem BioAssay (Tox21)
Inconclusive results are not listed. Calls of active or inactive are those of the source. Calls follow the shape of the dose curve; as a rule, active = well fitted cell-killing curve with a large enough effect in the repeat runs; inconclusive = weak or mixed curves, or effect the other way; inactive = flat fitted curve, though single readings scatter.

Assay: qHTS RealTime-Glo MT Cell Viability Assay in HEK293 cells - 16 hour (AID 1224872); also: nearly all actives have a fitted effect of over 50% in size; as to activity change, negative = cytotoxicity: top concentration of the series differs between compounds
Conditions: RealTime-Glo luminescence; series mostly up to 76.8 µM; activity change, negative = cytotoxicity: at the top concentration
From the text: National Center for Advancing Translational Sciences [NCATS]
NIH Chemical Genomics Center [NCGC]
U.S. Environmental Protection Agency [EPA]
National Institutes of Environmental Health Sciences [NIEHS]
National Toxicology Program [NTP]
U.S. Food and Drug Administration [FDA]
Measure of cell viability is critical in the cell-base assay. Analysis of cell viability is necessary for the characterization of cell responses to cytotoxic drugs and environmental stress. A RealTime-Glo MT Cell Viability Assay to monitor cell viability in real time of continues cell culture during 40 hours of compound treatment was used to screen Tox21 10K library compounds in Hek293 cells. The RealTime-Glo MT Cell Viability Assay is a nonlytic, homogeneous, bioluminescent method to measure cell viability in real time using a simple, plate-based method. The assay involves adding NanoLuc luciferase and a cell-permeant prosubstrate to cells in culture. Viable cells reduce the proprietary prosubstrate to generate a substrate for NanoLuc luciferase. This substrate diffuses from cells into the surrounding culture medium, where it is rapidly used by the NanoLuc Enzyme to produce a luminescent signal. The signal correlates with the number of viable cells, making the assay well suited for cytotoxicity studies.
Tox21 Assay Protocol Summary:
The mixture of Hek293 cell suspension and reagents were dispensed at 600cells/6 ul/well in 1536-well tissue culture treated black solid bottom plates using a Multidrop dispenser. After the assay plates were incubated at a 37 C/5% CO2 incubator for 5 hours, 23 nL of compounds dissolved in DMSO, positive and negative controls was transferred to the assay plate by a pintool work station. The plates were incubated at 37 C for 40 hours. The luminescence intensity were measured at 0h, 8h, 16h, 24h, 32h and 40h time points using ViewLux plate reader during compound treatment.
% is scaled to controls: 0 for no effect and ±100 for the full control effect; potency is read from the fitted curve at half-maximal effect.

Structure (SMILES)	activity change, negative = cytotoxicity	Potency
CCCCCCCCS	6.76% (inactive)	–
CC(C)(O)C(=O)O	9.12% (inactive)	–
Cc1nc(C)c(C)nc1C	20.3% (inactive)	–
CC(=O)Nc1cccc(N)c1	-2.22% (inactive)	–
O=c1[nH][nH]c2ccccc12	-14.5% (inactive)	–
CC(=O)Nc1ccn(C2COC(COC(=O)c3ccccc3)O2)c(=O)n1 (stereo not given)	-0.559% [at 35.3 µM] (inactive)	–
c1ccc(CCNc2nc(-c3ccccc3)cs2)cc1	-10.1% [at 35.3 µM] (inactive)	–
Cc1ccc(NC=O)c(C)c1	17.5% (inactive)	–
CC(C(=O)O)c1ccc(/C=C2\CCCCC2=O)cc1 (stereo not given)	15.6% [at 35.3 µM] (inactive)	–
O=C1C=CCCC1	-4.39% (inactive)	–
Oc1ccc(Oc2ccccc2)cc1	–	14.7 µM (active)
CCC(C)C1N=C(C)C(C)S1 (stereo not given)	11.7% (inactive)	–
COc1ccc(CN(CCN(C)C)c2ncccn2)cc1	-0.105% [at 35.3 µM] (inactive)	–
FC(F)(Cl)C(F)(Cl)Cl	7.38% (inactive)	–
CC1=C(C)C(=O)C(CCCCC#CCCCC#CCO)=C(C)C1=O	–	0.601 µM (active)
O=C(O)c1ccccc1[N+](=O)[O-]	21.8% (inactive)	–
C1=COCCC1	0.436% (inactive)	–
CCCCCCCCCCCCCCCCN	0.533% [at 35.3 µM] (inactive)	–
Cc1c(N=C=O)cccc1N=C=O	15.8% (inactive)	–
CC[C@H](NC(C)C)[C@H](O)c1ccc(O)c2[nH]c(=O)ccc12	1.4% [at 35.3 µM] (inactive)	–

Structure (SMILES)	activity change, negative = cytotoxicity	Potency
O=C(O)CNc1ccccc1	1.21% (inactive)	–
CCOCCn1c(N2CCCN(C)CC2)nc2ccccc21	-1.67% [at 35.3 µM] (inactive)	–
Cc1cc(N)n(-c2ccccc2)n1	-0.0238% (inactive)	–
C=CC(=O)OCCCCCCCCCC	4.35% (inactive)	–
O=C1OC(=O)C2CC=CCC12 (stereo not given)	0.614% (inactive)	–
CCCCCCCCCCCCSC#N	-5.22% (inactive)	–
CC(Cc1ccccc1)(NC(=O)CN)c1ccccc1 (stereo not given)	0.775% [at 35.3 µM] (inactive)	–
CC(C)=CCC[C@H](C)CCO	-3.77% (inactive)	–
[O-][n+]1ccc(Cl)cc1	11.4% (inactive)	–
Cc1ccc2c(Cl)cc(Cl)c(O)c2n1	-4.31% [at 35.3 µM] (inactive)	–
CCN(CC)CC(=O)OCC(=O)[C@@]1(O)CC[C@H]2[C@@H]3CCC4=CC(=O)CC[C@]4(C)[C@H]3[C@@H](O)C[C@@]21C	3.06% [at 35.3 µM] (inactive)	–
Cc1c(Cl)cccc1[N+](=O)[O-]	-8.06% (inactive)	–
CC1(C)CC(O)CC(C)(C)N1[O]	0.616% (inactive)	–
CC1(C)[C@@H]2CC[C@]3(C2)[C@@H]1C(=O)CCC3(C)C	3.64% (inactive)	–
CCCc1nc(C)c2c(=O)[nH]c(-c3cc(S(=O)(=O)N4CCN(CC)CC4)ccc3OCC)nn12	-20.9% [at 35.3 µM] (inactive)	–
COc1ccc(C(=O)Nc2ccccc2)cc1[N+](=O)[O-]	–	24.7 µM (active)
O=C(O)c1ccc(O)c(O)c1	-3.04% (inactive)	–
CCOC(OCC)OCC	0.818% (inactive)	–
CC(CN=Cc1ccccc1O)N=Cc1ccccc1O (stereo not given)	7.88% (inactive)	–
CC(C(=O)O)c1ccc2c(c1)Cc1cccnc1O2 (stereo not given)	1.79% [at 35.3 µM] (inactive)	–
